Rows were chosen to be rich in hits. Some 5.1% of all compounds tested hit in one or more screens of this group.
CRFR2-BP antag = antagonists of CRF-binding protein/CRF-R2 receptor complex; AID 588475; HEK293 CRF-R2/CRF-BP, CRF-induced calcium fluorescence; inhibition, % at 11.8 µM; 350,000 compounds, 0.59% hits;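 active = inhibition of the ligand-induced calcium signal above about 50% at the single tested concentration, limit read from the data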
MPTP inh = blocks calcium-induced mitochondrial swelling; isolated mouse mitochondria, Ca2+ swelling absorbance, 30 min; inhibition, % at 10 µM; 360,000 compounds, 1.4% hits;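 active = inhibition of 50% or more, scaled per plate between neutral and stimulator controls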;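 note: 0% = DMSO wells given calcium and 100% = 1 mM EGTA wells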
GRIN3A LBD mod = modulates the human NR3A ligand-binding domain; NR3A LBD differential scanning fluorimetry, Tm shift; 0% = protein alone, 100% = glycine-bound protein; Tm shift relative to glycine control, % at 25 µM; 340,000 compounds, 2.5% hits; AID 1259313;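 active = melting temperature shift of at least 10% of the positive control shift, at one fixed dose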
ANO1 block = inhibitors of mouse TMEM16A calcium-activated chloride channel; HEK293 TMEM16A/YFP iodide influx fluorescence, ionomycin; normalized B-score (activity score, 25-100; higher = stronger inhibition) at 10 µM; 310,000 compounds, 1.2% hits;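 active = ratio plate-corrected score three or more library SD toward inhibition, starting fluorescence score within five deviations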;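 note: score derived from kinetic fluorescence span divided by baseline fluorescence per well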
Target sequence (Q8BHY3 whole entry, looked up): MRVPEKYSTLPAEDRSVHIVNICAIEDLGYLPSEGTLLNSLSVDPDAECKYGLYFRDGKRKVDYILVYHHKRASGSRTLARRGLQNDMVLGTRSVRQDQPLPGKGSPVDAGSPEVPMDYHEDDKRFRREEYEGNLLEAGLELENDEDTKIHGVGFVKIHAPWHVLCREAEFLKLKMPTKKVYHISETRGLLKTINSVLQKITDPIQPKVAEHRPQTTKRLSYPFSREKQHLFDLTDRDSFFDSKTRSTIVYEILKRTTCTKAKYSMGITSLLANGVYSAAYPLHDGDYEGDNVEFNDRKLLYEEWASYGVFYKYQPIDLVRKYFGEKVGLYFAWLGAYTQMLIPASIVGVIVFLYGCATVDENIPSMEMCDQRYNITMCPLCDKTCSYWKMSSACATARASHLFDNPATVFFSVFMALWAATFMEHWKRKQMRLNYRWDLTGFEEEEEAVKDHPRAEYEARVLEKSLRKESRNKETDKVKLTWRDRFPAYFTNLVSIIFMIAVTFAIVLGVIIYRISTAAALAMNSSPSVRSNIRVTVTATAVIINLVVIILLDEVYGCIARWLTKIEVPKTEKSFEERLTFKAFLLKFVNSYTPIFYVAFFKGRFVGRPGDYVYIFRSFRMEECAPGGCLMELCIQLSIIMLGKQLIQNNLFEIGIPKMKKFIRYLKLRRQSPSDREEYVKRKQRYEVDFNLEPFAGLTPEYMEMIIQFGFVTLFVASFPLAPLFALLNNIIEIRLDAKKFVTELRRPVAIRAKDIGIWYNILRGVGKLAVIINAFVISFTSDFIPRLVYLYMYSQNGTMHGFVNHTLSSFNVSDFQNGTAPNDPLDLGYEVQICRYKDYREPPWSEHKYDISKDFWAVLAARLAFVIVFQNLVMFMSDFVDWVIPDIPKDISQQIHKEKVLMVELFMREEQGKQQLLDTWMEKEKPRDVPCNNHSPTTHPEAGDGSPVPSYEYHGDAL
CRFR2-BP ag = agonists of human CRF-binding protein/CRF-R2 receptor complex. activation, % at 13.2 µM. AID 588473. HEK293 CRF-R2/CRF-BP, calcium dye fluorescence (FLIPR); percent of saturating CRF peptide response. 350,000 compounds, 0.46% hits;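 active = activation of at least 50%, plus an integration ratio under a set limit after plate pattern correction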;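 note: plate controls were neutral control wells without compound for no effect and CRF at EC100 for full effect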
TMEM16A act = activates or potentiates the mouse TMEM16A chloride channel | Q8BHY3 | HEK293 TMEM16A/YFP-H148Q/I152L, iodide quench fluorescence; hits give low values | B-score at 10 µM | 340,000 compounds, 0.3% hits;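 active = fluorescence-ratio B-score plate-corrected deviation score at least 3 library SD below zero, with starting fluorescence score within 5 deviations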;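 note: channel opened by trigger with iodide after compound preincubation; score built on the fluorescence ratio of max minus min over baseline; more negative score means more quench and so TMEM16A activation or potentiation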
The depositor's hits bear a star; i = inactive; nt = not tested or not shown.

SMILES	CRFR2-BP antag	MPTP inh	GRIN3A LBD mod	ANO1 block	CRFR2-BP ag	TMEM16A act
Nc1nc(Nc2ccccc2F)nc(N2CCOCC2)c1[N+](=O)[O-]	-35	1	15*	i	1	i
CC1CCN(C(=O)c2ccc(NS(=O)(=O)c3ccccc3)cc2)CC1	0	0	-2	i	-2	i
O=C(Cc1ccc(Cl)cc1)Nc1ccccc1Sc1ccccc1	10	10	15*	i	5	i
COc1cc2nc(CN3CCN(S(=O)(=O)c4ccc(Cl)cc4)CC3)[nH]c(=O)c2cc1OC	-8	0	0	i	-1	-39*
COC(=O)[C@@]12C[C@@H](CC(=O)NCc3cccs3)C(=O)N(Cc3cccc4ccccc34)C1=CCC(C)(C)C2	nt	-1	nt	nt	nt	nt
Cc1ccc(S(=O)(=O)C(C#N)c2nc3ccccc3nc2N2CCC(C)CC2)cc1 (stereo not drawn)	-3	1	-6	nt	2	i
Nc1c(O)cccc1C(=O)O	-26	-2	1	i	5	i
O=C(CC[C@H]1O[C@@H](n2ccc(=O)[nH]c2=O)[C@H](O)[C@@H]1O)NCC(c1ccccc1)c1ccccc1	nt	0	nt	nt	nt	nt
CC(=O)C1=C(NC(=O)c2ccccc2F)C[C@@H]2[C@H]1C2(C)C	-3	-2	14*	i	-1	i
O=C(Nc1cccc(C(=O)Nc2cccc(Br)c2)c1)c1ccccc1	-5	39	35*	i	2	i
Cc1ccc(C(=O)OCn2nnc3ccccc3c2=O)cc1[N+](=O)[O-]	79*	-2	0	i	-3	i
CCC1(c2ccccc2)NC(=O)N(CC(=O)Nc2ccc(N3CCOCC3)cc2)C1=O (stereo not drawn)	13	-2	2	nt	3	i
N#CC(C#N)=C1C=CC=CN1/C(=C\c1ccccc1Cl)C(=O)c1ccccc1	10	0	-3	i	20	-8.4*
Cc1cc(C(=O)COc2cccc3cccnc23)c(C)n1C	-136	-1	-2	i	190*	i
O=C(OCc1ccccc1)N1CCC2CC1c1ccc(Cl)cc12 (stereo not drawn)	-7	-2	nt	nt	6	nt
NC(=O)NC[C@@H]1CC[C@@H](Cc2ccc(-c3ccccc3)cc2)O1	-2	0	2	nt	-1	i
CCc1nnc(NC(=O)CSc2nnc(Cc3ccccc3)n2-c2ccccc2)s1	10	0	2	i	-3	i
CCCn1c(C(C)NS(=O)(=O)c2ccccc2)n[nH]c1=S (stereo not drawn)	62*	0	3	i	-1	i
COc1ccc(/C=N/n2c(-c3n[nH]c4c3CCC4)n[nH]c2=S)c(OC)c1OC	3	2	0	i	0	i
COc1cc(C)nc(N2CCCC(C(=O)Nc3cc(Cl)ccc3OC)C2)n1 (stereo not drawn)	0	2	0	25*	0	i
CC(C)(C)NC(=O)NC(=O)COC(=O)c1ccc2c(c1)S(=O)(=O)N=C1CCCCCN12	4	1	-5	i	0	i
CCN(CC(=O)NCc1ccc(Cl)cc1)C(=O)c1cc(S(=O)(=O)N2CCOCC2)ccc1C	5	0	0	nt	-1	i
C[C@H](NC(N)=O)C(=O)Nc1ccc(N2CCOCC2)c(S(=O)(=O)Nc2ccc(Cl)cc2)c1	1	-4	0	nt	1	i
O=C(Nc1cc(C(F)(F)F)ccc1Cl)c1ccc(NC(=O)C(F)(F)F)cc1	-2	7	28*	i	2	i
CCOC(=O)CC(=O)CSc1nc(N)c(C#N)c(-c2ccc(Cl)cc2)c1C#N	-35	0	16*	i	1	i
SMILES	CRFR2-BP antag	MPTP inh	GRIN3A LBD mod	ANO1 block	CRFR2-BP ag	TMEM16A act
O=C(Nc1ncc(Cc2ccc(SC(F)F)cc2)s1)c1ccc(OC(F)F)cc1	-110	28	2	i	68*	i
COc1cccc(CN2CCNC(=O)C2CC(=O)N(Cc2cnn(C)c2)C(C)C)c1 (stereo not drawn)	-11	1	0	i	6	-7.6*
COc1ccccc1NS(=O)(=O)c1cc(NC(=O)Nc2ccc(Cl)cc2Cl)ccc1N1CCCCC1	6	43	12*	i	0	i
CCOC(=O)c1sc(-c2ccc(F)cc2)cc1NC(=O)Nc1ccccc1OC	-93	4	3	i	89*	i
O=C1NC2(CCCCC2)C(=O)N1CCS(=O)(=O)Oc1ccccc1	-15	2	12*	i	2	i
COc1ccc(-c2nc3cc(C)c(Br)c(C)n3c2Cc2ccc(C)cc2)cc1OC	nt	1	nt	nt	nt	nt
Cc1ccc(S(=O)(=O)NC(C(=O)O)c2ccccc2)cc1 (stereo not drawn)	-176	-1	-2	i	133*	i
C[C@@H](NCCc1ccc(O)cc1)[C@@H](O)c1ccc(O)cc1	16	-1	2	i	0	i
O=C(Cn1cnc2ccccc2c1=O)NC1CCS(=O)(=O)C1 (stereo not drawn)	-4	1	0	i	0	i
c1ccc2sc(-c3ccncc3)nc2c1	-16	-1	-2	i	2	i
COc1ccc([N+](=O)[O-])c(OC)c1C(=O)NC(=O)Nc1nc(C)nc(C)n1	3	0	-1	i	0	i
O=C(Nc1cc(C(F)(F)F)ccc1Cl)c1ccncc1	-3	2	1	i	-1	i
C=CCOc1ccc(/C=C/C(=O)OCC(=O)Nc2c(C)n(C)n(-c3ccccc3)c2=O)cc1	-5	-2	-4	i	1	i
Cc1ccc(C(C)NC(=O)/C(C#N)=C\c2c(C)[nH]c3ccccc23)cc1 (stereo not drawn)	-49	2	17*	i	11	i
CSC1=NSC2=NC(=O)/C(=C/c3coc4ccc(O)cc4c3=O)C(=N)N12	-98	25	15*	i	79*	i
COc1nc(-c2ccc(Cl)cc2Cl)nc2ccccc12	-10	0	4	i	1	i
COc1ccc(-c2csc(NC(=O)CSc3nc4ccccc4c(=O)[nH]3)n2)cc1	2	0	21*	i	2	i
Cc1occc1C(=O)N/N=C/c1c[nH]c2ccccc12	9	-2	13*	i	-3	i
Cc1ccc2c(c1)N(S(=O)(=O)c1ccc(CN3C(=O)c4cccnc4C3=O)s1)CCO2	6	1	3	i	3	i
CC(C)c1nnc(N2C(=O)C(O)=C(C(=O)c3cccs3)C2c2ccccc2)s1 (stereo not drawn)	-217	4	0	nt	196*	i
O=C(Nc1ccc2[nH]c(=S)sc2c1)c1ccccc1	-2	-3	21*	i	0	i
Cc1ccc(OCC(=O)N/N=C\c2ccc(-c3cccc(C(=O)O)c3)o2)c(C)c1	10	3	12*	i	-2	i
CCCCCn1nc(C(=O)N(CC(C)C)c2c(N)n(CCCC)c(=O)[nH]c2=O)c2ccccc2c1=O	7	1	-3	i	4	i

Source: PubChem (several laboratories)
